The results in this text go back to PubChem BioAssay.

Results filed as inconclusive are left out. Calls of active or inactive are those of the source.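 Rule for the calls, unless noted: active = viability at or below 10% of carrier control in both of two separate runs; inconclusive = viability at or below 10% in only one of the two runs; inactive = the rest.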

Assay [1] can be described thus: reducers of endogenous Her2 protein level, primary screen, SKBR3 breast tumor cells, AlphaScreen, ATP viability (AID 461;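 active = Her2 level under about 52% in both replicate screens, with viability over 70% of control, limit read from the data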;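 for Her2 level: lower value means less Her2 protein in the cells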;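 for viability: percent of carrier control wells set as 100% viability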). The following applies: 18-24 h, measured here: SKBR3 viability, ATP luminescence, at 10 µM. In general terms: In Alpha technology, singlet oxygen from a donor bead excites a nearby acceptor bead.
Assay [2] concerns the target Receptor tyrosine-protein kinase erbB-2 (Homo sapiens) (UniProt P04626). Described as above. The following applies: 18-24 h, at 10 µM, stronger effect = lower value.
Assay [3] is described as follows: SK-BR-3 cell growth inhibitors, pilot screen, 24 h, human (AID 572).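 Note: compound exposure lasted between 18 and 24 h rather than exactly 24 h; 100% = carrier-treated control wells.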 Conditions: SK-BR-3 viability, CellTiter-Glo luminescence, at 10 µM, stronger effect = lower value. In general terms: Cellular ATP, detected with luciferase, serves as a proxy for viable cell number.
The nature of assay [4]: HUVEC growth inhibition – cell-based, human, primary screen (AID 575;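 active = viability at or below 30% in both replicate assays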;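 note: 100% = median of untreated cell wells with 0.1% DMSO on each plate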). The following applies: HUVEC proliferation, CellTiter-Glo luminescence, 72 h; at 10 µM; stronger effect = lower value.
Assay [5] is described as follows: growth inhibitors of H69AR lung tumor, primary screen, human, duplicate replicates (AID 580;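 active = viability at or under a set limit in both replicates, limit being median viability minus 3 SD, cut at about 48% in these data, passing the limit was not always enough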;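 note: 100% = mean luminescence of untreated wells and 0% = no signal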). The following applies: H69AR lung tumor cells viability, ATP luminescence, 72 h; at 10 µM; stronger effect = lower value.
Assay [6] can be described thus: reversal of MRP1-mediated doxorubicin resistance, pilot screen, H69AR cells, doxorubicin co-treatment (AID 601;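 active = viability loss from added drug above about 55%, and viability with drug at most 40%, in both replicates, limit read from the data, passing the limit was not always enough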). Conditions: CellTiter-Glo, 72 h, at 10 µM; for differential viability (reversal): stronger effect = higher value.
A short description of assay [7]: 384-well plate pilot, post-Golgi transport modulator project, inhibition of yeast transport mutant growth (AID 636; in the data active = inhibition above about 31%). The following applies: absorbance 615 nm, about 18 h, stronger effect = higher value.
Assay [8] is described as follows: growth suppression of yeast trafficking mutant, preliminary HTS, modulators of trafficking downstream of Golgi apparatus project, 1536-format plate, OD 615 nm (AID 637; in the data active = inhibition above about 30%). The following applies: yeast transport mutant growth, absorbance 615 nm, 18 h; stronger effect = higher value.
The nature of assay [9]: OD615 S. cerevisiae growth inhibition, permissive medium, pilot counter-assay, permissive growth control for S. cerevisiae lifespan shortening project (AID 705;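 active = growth inhibition above 25% in both replicates, a cutoff set 3 SD above the mean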). The following applies: OD615, 24 h, at 10 µM, stronger effect = higher value.
Assay [10] is described as follows: Restrictive medium S. cerevisiae growth inhibition, OD615, pilot screen of yeast lifespan reduction project, restrictive growth control (AID 706;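 active = growth inhibition above a set limit, 3 SD over mean compound inhibition, in both replicates, cut at about 43% in these data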;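 note: modified DeaD lifespan yeast strain shifted to restrictive glucose medium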). The following applies: OD615, 48 h, at 10 µM, stronger effect = higher value.
The nature of assay [11]: viability gain of MRP-1-high H69AR cells under doxorubicin, pilot screen, MRP-1 activator project, CellTiter-Glo, duplicate (AID 807;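 active = viability increase at or above a cutoff of the median across tested compounds plus 3 SD, cut at about 8.5% in these data, passing the limit was not always enough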;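 note: compound pretreatment 18-22 h then 72 h combined with doxorubicin; 0% = doxorubicin alone and 100% = vehicle without doxorubicin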). The following applies: H69AR viability with doxorubicin, CellTiter-Glo luminescence; at 10 µM; stronger effect = higher value.
Assay [12] in a line: growth suppression of beta-catenin knockout HCT116, pilot screen, human colon tumor cells (AID 823;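 active = cell viability at or below a set limit in both duplicate runs, the limit being the all-compound median minus 4 SD, cut at about 23% in these data, passing the limit was not always enough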;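 note: 0% = wells killed by 20 µM Hyamine and 100% = untreated DMSO cell wells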). Conditions: CellTiter-Glo, 60 h, at 10 µM, stronger effect = lower value.
Assay [13] can be described thus: growth suppression of PTEN-deleted HCT116, pilot screen, cell-based, HCT116 clonal line, CellTiter-Glo (AID 824;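 active = viability at or below 27.92% in each of two runs, the all-compound median minus 4 SD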;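 note: 0% = 20 µM Hyamine control and 100% = vehicle cell control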). Conditions: 60 h, at 10 µM, stronger effect = lower value.
Assay [14] is described as follows: inhibitors of the yeast RAM network, pilot screen, dse1pr::URA3 reporter, 5-FOA selection (AID 869;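 active = inhibition over a set limit, the all-compound mean plus 3 SD, in both replicate runs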;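 note: 0% = DMSO wells with no growth and 100% = 10 µM 1-NA-PP1 with full growth; RAM network block rescues cells from 5-FOA so hits raise OD615 growth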). The following applies: S. cerevisiae dse1pr::URA3 5-FOA growth, OD615, 2 d; at 10 µM; stronger effect = higher value; strain carries analog-sensitive mutant Cbk1 kinase.
Assay [15] can be described thus: RAM signaling pathway blockade in yeast – S. cerevisiae, Pdr1DBD-CYC8 efflux-inhibited sensitized strain, primary screen (AID 1298;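 active = RAM network inhibition above 8.4% in each of two replicates, 3 SD over the compound average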;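 note: 0% = DMSO untreated cells without growth and 100% = 10 µM 1-NA-PP1 full growth; higher means more yeast growth rescued from 5-FOA killing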). Conditions: S. cerevisiae cbk1-as DSE1-URA3 strain, 5-FOA growth OD615, 2 d; at 50 µM; stronger effect = higher value.
The mark [16] stands for this setting: H69AR cells + 2 uM doxorubicin, measured here: viability with 2 uM doxorubicin, stronger effect = lower value.
Where [17] appears, read: H69AR cells, compound alone cytotoxicity.

Receptor tyrosine-protein kinase erbB-2 (Homo sapiens), sequence (P04626 whole entry, looked up): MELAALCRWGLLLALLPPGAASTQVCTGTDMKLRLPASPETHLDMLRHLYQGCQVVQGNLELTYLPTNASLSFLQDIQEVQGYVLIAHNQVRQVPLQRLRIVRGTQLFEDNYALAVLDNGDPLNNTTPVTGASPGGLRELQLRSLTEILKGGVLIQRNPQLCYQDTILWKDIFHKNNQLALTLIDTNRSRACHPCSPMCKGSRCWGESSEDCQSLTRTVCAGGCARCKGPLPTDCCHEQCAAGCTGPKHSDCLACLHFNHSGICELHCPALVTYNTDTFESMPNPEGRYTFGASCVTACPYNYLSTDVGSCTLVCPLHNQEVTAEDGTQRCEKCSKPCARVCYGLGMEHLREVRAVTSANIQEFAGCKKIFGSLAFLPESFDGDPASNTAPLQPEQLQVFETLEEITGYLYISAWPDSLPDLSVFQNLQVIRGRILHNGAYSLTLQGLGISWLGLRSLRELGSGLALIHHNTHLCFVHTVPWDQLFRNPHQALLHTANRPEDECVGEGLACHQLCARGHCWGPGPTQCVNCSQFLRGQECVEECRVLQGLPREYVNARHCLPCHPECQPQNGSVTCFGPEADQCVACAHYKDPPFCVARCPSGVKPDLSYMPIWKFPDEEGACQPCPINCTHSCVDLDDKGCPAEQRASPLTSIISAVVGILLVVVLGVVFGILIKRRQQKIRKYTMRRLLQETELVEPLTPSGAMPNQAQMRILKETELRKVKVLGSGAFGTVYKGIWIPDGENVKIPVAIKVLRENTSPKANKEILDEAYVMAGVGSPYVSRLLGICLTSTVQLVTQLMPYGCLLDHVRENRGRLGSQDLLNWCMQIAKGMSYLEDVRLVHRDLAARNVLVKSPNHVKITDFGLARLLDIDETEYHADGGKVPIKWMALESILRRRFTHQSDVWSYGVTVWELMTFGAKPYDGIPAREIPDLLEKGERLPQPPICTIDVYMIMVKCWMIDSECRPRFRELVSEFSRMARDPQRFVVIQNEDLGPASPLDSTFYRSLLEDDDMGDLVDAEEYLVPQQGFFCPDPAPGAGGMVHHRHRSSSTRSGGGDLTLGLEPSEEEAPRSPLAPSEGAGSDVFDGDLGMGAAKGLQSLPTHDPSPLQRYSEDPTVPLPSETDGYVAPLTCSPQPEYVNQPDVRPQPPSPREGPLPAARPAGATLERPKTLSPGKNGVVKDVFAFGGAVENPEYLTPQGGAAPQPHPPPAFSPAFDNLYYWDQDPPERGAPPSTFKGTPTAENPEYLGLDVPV

For the compound `CN(C(=O)c1ccco1)c1nnc(C23CC4CC(CC(C4)C2)C3)s1`, the viability (usually a read-out of living cells in per cent, often relative to untreated cells) in assay [1] was 86%; in assay [3], 86% (inactive); in assay [4] it was 60.3% (inactive); in [5], 75.9% (inactive); in [6] (setting [16]), 76.5%; in assay [6] (setting [17]), 75.9%. Moreover, the figures for the viability in [12] and in assay [13] were 79.5% (inactive) and 66% (inactive), respectively. In addition, the Her2 level in [2] was 87% (inactive). Further, in [6] (H69AR cells + 2 uM doxorubicin), the differential viability (reversal) is -0.595% (inactive). In addition, the inhibition – broadly, the drop in the measured response relative to a control, in per cent – in assay [7] is -3.73% (inactive); in [8] it was -0.83% (inactive); in [14] it was 0.17% (inactive). In addition, the values for the growth inhibition in assay [9] and in assay [10] were -8.84% (inactive) and -8.94% (inactive), respectively. Besides, the viability increase in assay [11] was -7.07% (inactive). In assay [15], the RAM network inhibition was 5.35% (inactive).

Regarding `O=c1oc2c3c4c(cc2s1)CCCN4CCC3`, the viability in assay [1] was 89%; in assay [3] it was 89% (inactive); in assay [4], 101% (inactive); in assay [5], 95.6% (inactive); in assay [6] (setting [16]), 91.2%; in assay [6] (setting [17]), 95.6%. Also, the values for the viability in assay [12] and in assay [13] were 101% (inactive) and 97.1% (inactive), respectively. In addition, in assay [2], the Her2 level is 86% (inactive). Moreover, in assay [6] (H69AR cells + 2 uM doxorubicin), the differential viability (reversal) is 4.35% (inactive). The inhibition in assay [7] was -4.42% (inactive); in assay [8], -2% (inactive); in [14], 1.76% (inactive). The growth inhibition in [9] was 2.12% (inactive); in assay [10], -7.54% (inactive). Besides, the viability increase in [11] is -3.91% (inactive). For the same compound, in assay [15], the RAM network inhibition was 6.79% (inactive).

`Cc1ccc(N2CCN(S(=O)(=O)N(C)C)CC2)c(C)c1`: the viability was 98.5% in assay [1]; 98.5% (inactive) in assay [3]; 90.6% (inactive) in [4]; 83.5% (inactive) in assay [5]; 93.1% in [6] (setting [16]); 83.5% in assay [6] (setting [17]). Besides, the viability in assay [12] is 90.6% (inactive); in assay [13] it was 88.1% (inactive). The Her2 level in [2] was 116% (inactive). Also, the differential viability (reversal) in assay [6] (H69AR cells + 2 uM doxorubicin) is -9.57% (inactive). The inhibition in assay [7] is 1.73% (inactive); in assay [8], 1.17% (inactive); in assay [14], 2.69% (inactive). The figures for the growth inhibition in assay [9] and in [10] were -11.1% (inactive) and -7.42% (inactive), respectively. Besides, the viability increase in assay [11] was 0.57% (inactive). The RAM network inhibition in assay [15] is 6.03% (inactive).

As to `O=C(NCCSc1c[nH]c2ccccc12)c1ccco1`, the viability in [1] was 112%; in assay [3], 112% (inactive); in assay [4], 64.5% (inactive); in [5] it was 65.1% (inactive); in [6] (setting [16]), 90.6%; in assay [6] (setting [17]), 65.1%. The viability in assay [12] was 102% (inactive); in assay [13], 91.6% (inactive). In assay [2], the Her2 level was 93.5% (inactive). For the same compound, in assay [6] (H69AR cells + 2 uM doxorubicin), the differential viability (reversal) was -25.6% (inactive). Besides, the inhibition was -4.8% (inactive) in [7], 0% (inactive) in assay [8] and 1.83% (inactive) in [14]. Also, the growth inhibition in [9] is -5% (inactive); in assay [10] it was -2.81% (inactive). Besides, the viability increase in [11] was -6.06% (inactive). The RAM network inhibition in assay [15] was 0.88% (inactive).

As for `CC(C)(C)SCCNC(=O)COc1ccc(Cl)cc1`, the viability was 94.5% in assay [1]; 94.5% (inactive) in assay [3]; 113% (inactive) in [4]; 109% (inactive) in assay [5]; 89.4% in assay [6] (setting [16]); 109% in assay [6] (setting [17]). The values for the viability in assay [12] and in assay [13] were 96.2% (inactive) and 96.9% (inactive), respectively. In addition, the Her2 level in assay [2] was 90% (inactive). Also, the differential viability (reversal) in assay [6] (H69AR cells + 2 uM doxorubicin) is 19.5% (inactive). Moreover, the inhibition in [7] is -6.89% (inactive); in assay [8], 4.1% (inactive); in [14] it was -0.23% (inactive). The growth inhibition in assay [9] was -8.49% (inactive); in assay [10], -12% (inactive). Further, the viability increase in assay [11] was 0.22% (inactive). In addition, in [15], the RAM network inhibition is 4.53% (inactive).

As to `Cn1c(=O)oc2cc(S(=O)(=O)NC3CCN(Cc4ccccc4)CC3)ccc21`, the viability in assay [1] is 103%; in assay [3], 103% (inactive); in [4], 90.9% (inactive); in assay [5] it was 108% (inactive); in assay [6] (setting [16]), 93.2%; in assay [6] (setting [17]), 108%. Further, the viability was 92% (inactive) in [12] and 94.7% (inactive) in assay [13]. The Her2 level in assay [2] was 96% (inactive). The differential viability (reversal) in assay [6] (H69AR cells + 2 uM doxorubicin) was 14.4% (inactive). The inhibition is -0.51% (inactive) in [7], -1.17% (inactive) in [8] and 1.28% (inactive) in [14]. For the same compound, the growth inhibition is -5.47% (inactive) in assay [9] and -3.98% (inactive) in assay [10]. Moreover, the viability increase in assay [11] was -1.57% (inactive). Also, in assay [15], the RAM network inhibition was 3.24% (inactive).

Take `CCOc1ccc(NC2c3ccccc3C(=O)N2Cc2ccco2)cc1` (stereo not given): the viability in assay [1] is 83.5%; in [3] it was 83.5% (inactive); in [4], 98.7% (inactive); in [5], 96.2% (inactive); in [6] (setting [16]), 98.8%; in [6] (setting [17]) it was 96.2%. The viability was 92.6% (inactive) in assay [12] and 85.4% (inactive) in [13]. Moreover, in [2], the Her2 level was 96.5% (inactive). In assay [6] (H69AR cells + 2 uM doxorubicin), the differential viability (reversal) is -2.58% (inactive). In addition, the inhibition in assay [7] is 5% (inactive); in assay [8] it was 7.83% (inactive); in assay [14], 1.4% (inactive). The growth inhibition is 3.67% (inactive) in assay [9] and 6.9% (inactive) in [10]. In assay [11], the viability increase is -0.75% (inactive). Moreover, the RAM network inhibition in assay [15] is 5.57% (inactive).

With `Cc1c(C#N)c2ncnc(-c3ccccc3)c2n1-c1ccccc1`, the viability in assay [1] is 106%; in assay [3], 106% (inactive); in [4], 85.5% (inactive); in assay [5], 71.8% (inactive); in assay [6] (setting [16]), 19.3%; in assay [6] (setting [17]), 71.8%. Further, the viability was 91% (inactive) in [12] and 85.9% (inactive) in [13]. The Her2 level in assay [2] is 101% (inactive). In addition, in assay [6] (H69AR cells + 2 uM doxorubicin), the differential viability (reversal) is 52.5% (inactive). Further, the inhibition in [7] is -3.64% (inactive); in assay [8], -4.92% (inactive); in assay [14], 0.395% (inactive). In addition, the results for the growth inhibition in assay [9] and in assay [10] were -10.9% (inactive) and -15.3% (inactive), respectively. Further, the viability increase in assay [11] is -5.64% (inactive). For the same compound, the RAM network inhibition in [15] is 5.06% (inactive).

`CCCNC(=O)CS(=O)(=O)Cc1nc(-c2cccc(OC)c2)oc1C`: the viability in assay [1] was 86%; in assay [3] it was 86% (inactive); in [4] it was 109% (inactive); in assay [5], 87.7% (inactive); in assay [6] (setting [16]) it was 91.7%; in assay [6] (setting [17]) it was 87.7%. Also, the viability was 93.1% (inactive) in assay [12] and 87% (inactive) in [13]. Besides, in assay [2], the Her2 level was 90.5% (inactive). Moreover, the differential viability (reversal) in assay [6] (H69AR cells + 2 uM doxorubicin) was -3.96% (inactive). For the same compound, the inhibition in assay [7] is -0.53% (inactive); in assay [8] it was 8.2% (inactive); in [14], 0.365% (inactive). The growth inhibition is 7.42% (inactive) in [9] and -2.08% (inactive) in assay [10]. For the same compound, the viability increase in assay [11] was -0.31% (inactive). For the same compound, the RAM network inhibition in assay [15] is -0.47% (inactive).

Regarding `CCOc1ccc(S(=O)(=O)n2c(C)nc3ccccc32)cc1`, the viability in assay [1] is 93%; in assay [3], 93% (inactive); in assay [4], 65.8% (inactive); in [5], 71.2% (inactive); in assay [6] (setting [16]) it was 117%; in [6] (setting [17]), 71.2%. The viability is 98.2% (inactive) in assay [12] and 96.2% (inactive) in assay [13]. Further, in assay [2], the Her2 level was 112% (inactive). In assay [6] (H69AR cells + 2 uM doxorubicin), the differential viability (reversal) is -45.5% (inactive). The inhibition in assay [7] was 0.51% (inactive); in assay [8] it was 5.67% (inactive); in [14], 1.31% (inactive). Also, the growth inhibition in assay [9] is -11.5% (inactive); in [10], 0.25% (inactive). In addition, the viability increase in assay [11] was 1.02% (inactive). Also, the RAM network inhibition in [15] was 1.31% (inactive).
